PTK2B oligo ant = blocks oligomerization of human Pyk2 in cells; Q14289; Q293 cells, Pyk2 FERM NanoBiT luminescence; stronger effect = lower value; z-score (the deposit names both 25 µM and 10 µM); 99,000 tested, 0.83% active;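 active = Z-score of -3 or lower, scaled per plate to the spread of control and sample wells; inactive = z-score above -3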;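 note: negative z-score means lost luminescence so less FERM oligomerization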
Target sequence (Q14289 whole entry, looked up): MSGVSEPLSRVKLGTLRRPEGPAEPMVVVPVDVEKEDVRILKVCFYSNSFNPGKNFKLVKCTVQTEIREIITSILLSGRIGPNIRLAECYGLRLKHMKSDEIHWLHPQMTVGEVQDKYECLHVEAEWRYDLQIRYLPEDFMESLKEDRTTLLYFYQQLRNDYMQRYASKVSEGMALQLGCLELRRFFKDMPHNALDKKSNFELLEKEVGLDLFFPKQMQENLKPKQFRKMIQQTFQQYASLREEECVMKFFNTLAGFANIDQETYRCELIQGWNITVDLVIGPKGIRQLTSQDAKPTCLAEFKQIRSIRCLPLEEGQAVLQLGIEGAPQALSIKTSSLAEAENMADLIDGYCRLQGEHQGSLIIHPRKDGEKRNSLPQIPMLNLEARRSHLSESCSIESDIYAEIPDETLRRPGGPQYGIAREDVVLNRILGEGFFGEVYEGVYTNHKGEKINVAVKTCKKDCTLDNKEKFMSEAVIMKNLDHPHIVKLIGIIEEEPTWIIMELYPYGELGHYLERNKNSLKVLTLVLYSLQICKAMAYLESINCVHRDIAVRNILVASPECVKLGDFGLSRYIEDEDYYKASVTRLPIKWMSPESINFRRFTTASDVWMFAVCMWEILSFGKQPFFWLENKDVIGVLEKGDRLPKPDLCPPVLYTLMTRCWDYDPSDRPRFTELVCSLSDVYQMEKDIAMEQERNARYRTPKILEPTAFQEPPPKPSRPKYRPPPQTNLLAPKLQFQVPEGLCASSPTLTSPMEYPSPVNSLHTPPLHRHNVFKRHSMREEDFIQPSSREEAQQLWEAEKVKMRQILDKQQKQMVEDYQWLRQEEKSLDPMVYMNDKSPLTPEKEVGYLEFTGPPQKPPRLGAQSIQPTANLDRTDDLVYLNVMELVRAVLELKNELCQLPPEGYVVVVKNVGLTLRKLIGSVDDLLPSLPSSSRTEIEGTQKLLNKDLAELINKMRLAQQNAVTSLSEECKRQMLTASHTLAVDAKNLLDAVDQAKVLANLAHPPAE
sdo1 growth = restores growth of sdo1-depleted yeast | AID 817 | 140,000 tested, 0.21% active | S. cerevisiae sdo1-depleted JHY4D growth rescue, OD600 30 h; stronger effect = higher value; pdr5 snq2 efflux-pump mutant strain | z-score at 10 µM;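 active = z-score above 3 at both the 24 hr and the 30 hr optical density reads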;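 note: z-score against mean and SD of all compound wells on the same plate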
DAT uptake mod = modulates human dopamine transporter uptake under cocaine; B-score at 10 µM; AID 449768; Q01959; LLC-PK1 hDAT cells, [14C]-dopamine uptake with cocaine IC80; actives deviate in either direction; 110,000 tested, 1.3% active;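 active = Z score or B-score, a plate-position-corrected score, falls beyond the plate's 99.7% confidence bounds, in either direction; inactive = both scores lie inside the 99.7% bounds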;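 note: scored against the spread of the other compound wells on the same plate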
PLK1 kinase inh = inhibitors of human PLK1 kinase | 97,000 tested, 0.53% active | recombinant PLK1 kinase, TR-FRET peptide phosphorylation | inhibition, % at 10 µM | AID 619 | P53350;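 active = inhibition of 50% or more in the single-concentration screen; inactive = inhibition below 50%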;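 note: 0% = DMSO max control and 100% = H-89 dihydrochloride min control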
Plk1 PBD FP = inhibitors of human Plk1 polo box domain binding; Plk1 PBD phosphopeptide binding, fluorescence polarization; P53350; inhibition, %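 (tested at about 20 µM)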; 97,000 tested, 0.13% active; in the data active = inhibition above about 34%, passing the limit was not always enough
Cav3 T inh = inhibitors of human Cav3.2 T-type calcium channel; O95180; Cav3.2-expressing cells, Fluo-4 calcium fluorescence FDSS; stronger effect = lower value; B-score at 10 µM; 100,000 tested, 4% active;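 active = single-dose well whose peak fluorescence ratio is a statistical outlier from its plate by either plate-standardised score or position-corrected B-score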
An asterisk follows results filed as active; / = no result given; [ ] = remark or other dose. Hits are enriched below; roughly 4.7% of the tested compounds scored in any of these assays.

SMILES	PTK2B oligo ant	sdo1 growth	DAT uptake mod	PLK1 kinase inh	Plk1 PBD FP	Cav3 T inh
CC(C)OCCCNc1ncnc2c1cnn2-c1ccccc1	-1.1	-0.16[6.4 µM]	1.22	2.1	-11.7	0.222
CCn1c(CSCc2ccc(C)cc2)nnc1SCC(=O)N1CCN(c2ccccc2)CC1	1.89	-0.66	0.94	-6.4	-8.4	-5.65*
Cc1ccc(S(=O)(=O)N(C)C)cc1NS(=O)(=O)c1ccc(Cl)s1	/	0.42	/	/	/	/
COC(=O)C1CCN(C(=O)COC(=O)CCc2nc3ccccc3c(=O)[nH]2)CC1	-0.04	0.7	/	/	/	/
CC[C@@H](C)C(NC(=O)OC(C)(C)C)c1cn([C@@H](Cc2ccc(O)cc2)C(=O)N2CCN(C(=O)OC(C)(C)C)CC2)nn1 (stereo not given in full)	/	/	1.96*	/	/	-0.644
Cc1ccc(NS(=O)(=O)c2ccc(Cl)c(NC(=S)NC(=O)C3CCCCC3)c2)cc1Cl	/	-0.36	/	/	/	/
C=CCOC(=O)C1=C[C@H](c2ccc(Br)cc2)C[C@H](OCc2ccc(CO)cc2)O1	/	/	-0.0165	/	/	-0.477
O=C(CCc1ccccc1)NC(=S)Nc1cc(C(F)(F)F)ccc1N1CCOCC1	-1.62	-0.52	-0.0116	-12.4	14.5	-5.66*
CC(C)OCCCNC(=O)C1CCC(CNS(=O)(=O)c2ccccc2)CC1 (stereo not given)	/	0.87	/	/	/	/
CCCCC(c1nnnn1CC1CCCO1)N1CCN(Cc2ccccc2)CC1 (stereo not given)	0.95	2.29	-1.44	-9.8	4.5	0.92
COc1cccc(CN2CCC(C(=O)N3CCN(c4ccccc4F)CC3)CC2)c1OC	/	1.42	/	/	/	/
COc1cc(/C=C/C(=O)c2c(O)ccc3c(C)cc(=O)oc23)ccc1O	-3.01*	-2.08	-0.493	-6.0	-16.5	/
O=C(Nc1nccs1)c1cc2c(s1)CCCCC2	-0.96	-1.86	4.31*	1.5	-3.6	-4.91
Cc1ccc(Nc2nc(N)nc(CN3CCN(c4ccccc4)CC3)n2)cc1Cl	-0.59	-1.96	1.39	-1.9	-11.0	-1.04
COc1cccc(NC(=O)CN2CCN(S(=O)(=O)c3ccc(C(C)C)cc3)CC2)c1	-0.27	-0.45	0.995	-21.1	-2.4	-7.27*
Cc1ccc(C2CC(c3ccccc3)=NN2C(=S)Nc2ccccc2)o1 (stereo not given)	-0.66	-1.45	-0.944	-12.6	-13.2	-7.46*
NC(=O)C1=C[C@@H](c2ccc(C(F)(F)F)cc2)C[C@@H](OCCCCO)O1	/	/	-1.3	/	/	0.0244
COc1cccc(NC(=O)CN(c2cccc(F)c2)S(C)(=O)=O)c1	-0.44	0.18	-0.609	-8.9	-8.0	0.387
CCO[C@H]1OC(C(=O)N2CCOCC2)=C[C@@H](C2CC2)[C@@H]1CCCO	/	/	-0.46	/	/	0.298
COc1ccc(NS(=O)(=O)c2cc(N/C(=N\S(=O)(=O)c3ccccc3)c3ccc(F)cc3)ccc2Cl)cc1	/	-0.31	/	/	/	/
COc1cccc(NC(=O)C(NCCC(C)C)c2ccccc2)c1 (stereo not given)	-0.67	-0.06	0.205	-5.1	-4.9	-6.16*
CCOc1ncccc1C(=O)OCC(=O)c1cc(C)n(Cc2ccco2)c1C	0.63	-0.36	-1.05	-9.3	3.4	-4.87*
Cc1ccc(C(OCCN(C)C)c2cccc(C(F)(F)F)c2)cc1 (stereo not given)	/	0.13	/	/	/	/
Cc1ccc(N(C(=O)Cn2nnc(-c3ccc(F)cc3)n2)C(CC(C)C)C(=O)NCC2CCCO2)cc1 (stereo not given)	-0.33	0.27	-0.211	-4.8	-16.0	-7.37*
Cc1cccc(N2CCN(C(=O)c3ccc(NS(=O)(=O)c4c(C)noc4C)cc3)CC2)c1C	0.34	0.31	2.16	-12.7	1.4	-7.16*
SMILES	PTK2B oligo ant	sdo1 growth	DAT uptake mod	PLK1 kinase inh	Plk1 PBD FP	Cav3 T inh
O=C(NCc1ccccc1)c1ccc(C(=O)N(C2CCCCC2)C2CCCCC2)cc1	-0.09	-2.03	1.68	-2.2	15.3	-5.85*
O=C(CCc1ccc(Oc2cc([N+](=O)[O-])cc([N+](=O)[O-])c2)cc1)N1CCCCCC1	/	-1.44	/	/	/	/
O=C(NCCOc1nc(N2CCOCC2)nc(N2CCOCC2)n1)Nc1ccccc1	0.01	0.13	1.18	-0.9	-8.3	0.605
CCOC(=O)c1sc(=S)n(Cc2ccccc2)c1N	-1.49	-2.17	0.0123	-1.8	0.4	-6.68*
O=S(=O)(NCCSc1ccccc1)c1ccc(F)cc1	2.53	-0.73	-0.00418	-15.2	-19.3	-5.73*
CCN1C(=O)N(S(=O)(=O)c2ccc(C)cc2)[C@@H](c2ccccc2)C(C(=O)OC)=C1C	/	/	-0.535	/	/	-0.748
CCc1cccc(CC)c1N1C(=O)c2cc(N3CCOCC3)c([N+](=O)[O-])cc2C1=O	/	-0.34	/	/	/	/
Clc1ccc(SCc2cc(Cl)nc(-c3ccccc3)n2)cc1	-0.15	/	0.765	-6.6	-17.6	-1.47
C=CCNC(=O)C(C#N)c1nc2ccccc2nc1N1CCN(Cc2ccccc2)CC1 (stereo not given)	-0.27	0.13	-1.71	-3.0	-22.3	0.161
CCc1nnc(NC(=O)CCC(=O)NC2CCCc3ccccc32)s1 (stereo not given)	/	-0.22	/	/	/	/
Nc1c(C(=O)c2ccccc2)sc(Nc2ccccc2)c1S(=O)(=O)c1ccccc1	-2.1	-1.06	-0.228	-10.9	7.8	-3.81*
CC(C)C(C(=O)Nc1sc2c(c1C#N)CCCCC2)N1C(=O)c2ccccc2C1=O (stereo not given)	-1.71	-0.25	-0.379	-13.7	37.6	-8.73*
CC(C(=O)NC1CCCC1)N(C(=O)c1ccc(-c2ccccc2)[nH]1)c1ccccc1F (stereo not given)	-2.09	-0.41	0.909	-0.6	-4.5	-6.01*
COCCn1c(SCC(=O)Nc2cc(C)nn2-c2ccccc2)nnc1-c1ccncc1	/	1.6	/	/	/	/
COc1cc(CNCc2ccccn2)ccc1OCc1ccc(Cl)cc1	/	0.39	/	/	/	/
CC1=NN(C(=S)Nc2ccccc2)C(c2ccccc2)C1 (stereo not given)	/	-1.2	/	/	/	/
Cc1ccc(CNC(=O)c2ccc(Cn3nc(C)c(Cl)c3C)o2)cc1	-0.29	-2.38	1.98	-13.5	-10.1	-4.67*
O=C1CN(C(=O)c2cc3ccccc3oc2=O)C(c2ccc(F)cc2)c2cc(Br)ccc2N1 (stereo not given)	/	-0.64	/	/	/	/
CCCn1nc([N+](=O)[O-])c(C(C#N)c2nc3ccccc3s2)c(Cl)c1=O (stereo not given)	-3.18*	-0.82	-1.78	-0.6	-35.8	-4.37*
COc1ccc(C(NC(C)=O)c2ccc3cccnc3c2O)c(OC)c1 (stereo not given)	-1.81	1.78	1.03*	/	/	0.279
COc1ccc(N(CC(=O)Nc2cccc(SC)c2)S(C)(=O)=O)cc1	-0.93	-0.64	0.0145	/	/	-4.78*
COc1ccc(-n2c(Cc3cccn3C)nnc2SCC(=O)Nc2cccc(NC(C)=O)c2)cc1	2.02	1.12	0.18	-3.0	0.6	-1.73
O=C1NCCCC2c3cc(O)c4ccccc4c3OC12N1CCCCC1 (stereo not given)	/	-0.41	-3.42*	8.9	-34.6	0.37
CCN(CCCNC(=O)CCc1nc(-c2ccc(OC)cc2)no1)c1cccc(C)c1	0.64	-1.55	0.293	-26.2	14.2	-8.81*
CCOC(=O)CSc1cc(CSc2ccccc2)nc(-c2ccccc2)n1	0.25	0.52	-0.122	-3.0	34.0	-1.07
CC1=C(C(=O)OCc2ccccc2)C(c2ccccc2OS(=O)(=O)c2ccc(C)cc2)NC(=O)N1CCCC(=O)O (stereo not given)	/	/	2.5*	/	/	-1.12
CCOc1ccc(C(=O)CCc2nc3ccccc3s2)cc1	-3.3*	-1.4	0.439	-14.9	3.6	-3.49
CC1Cc2ccccc2N1C(=O)CN1CCC(n2nnc3cc(C(F)(F)F)ccc32)CC1 (stereo not given)	0.18	-1.71	0.148	-12.4	-10.8	-9.54*

Screening data: PubChem BioAssay, several laboratories
